Hits are enriched below; roughly 0.81% of the tested compounds scored in any of these assays.
COUP-TFII inh: blocks human COUP-TFII nuclear receptor; 0.7% of 370,000 active; inhibition, % at 8.6 µM; P24468; HEK293T NGFI-A luciferase reporter, luminescence;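 active = inhibition above a per-plate cutoff, mean inhibition of test wells between control levels plus 3 SD, cut at about 38% in these data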;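 also: cells cotransfected with COUP-TFII expression vector driving the NGFI-A reporter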
Target sequence (P24468 whole entry, looked up): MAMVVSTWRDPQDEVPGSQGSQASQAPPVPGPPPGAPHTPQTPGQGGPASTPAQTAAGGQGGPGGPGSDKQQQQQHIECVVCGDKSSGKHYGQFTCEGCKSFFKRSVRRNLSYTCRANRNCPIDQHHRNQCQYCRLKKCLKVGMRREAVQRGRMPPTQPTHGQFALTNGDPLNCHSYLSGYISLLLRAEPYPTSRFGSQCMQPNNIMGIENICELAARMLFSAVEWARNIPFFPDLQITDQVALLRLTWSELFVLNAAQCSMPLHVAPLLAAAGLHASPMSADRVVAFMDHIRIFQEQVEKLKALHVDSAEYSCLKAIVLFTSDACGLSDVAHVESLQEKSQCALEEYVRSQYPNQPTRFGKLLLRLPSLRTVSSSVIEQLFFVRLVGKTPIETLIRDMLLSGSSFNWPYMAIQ
LRH-1 inv ag: inverse agonists of human LRH-1 (NR5A2); HEK293T StAR-luciferase reporter, LRH-1 transfected, 24 h; O00482; inhibition, % at 3.6 µM; 0.13% of 360,000 active;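 active = inhibition above the mean inhibition of all tested compounds plus 3 SD, cut at about 73% in these data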
NCOA1 inh: inhibitors of human steroid receptor coactivator 1 (SRC1). Q15788. 0.12% of 360,000 active. HEK293 GAL4-SRC1 luciferase reporter, luminescence. inhibition, % at 3.6 µM;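 active = inhibition above the campaign mean plus 3 SD, with each screening campaign given its own cutoff, cut at about 60% in these data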
NCOA2 inhibitor: human SRC2 (NCOA2) inhibition; HEK293 GAL4-SRC2 luciferase reporter, luminescence; inhibition, % at 9 µM; AID 651957; Q15596; 0.17% of 370,000 active;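 active = inhibition above the mean inhibition of all tested compounds plus 3 SD, set per campaign, cut at about 52% in these data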
SRC3 inh: inhibits human SRC3 coactivator | inhibition, % at 3.6 µM | Q9Y6Q9 | HEK293 GAL4-SRC3 luciferase reporter, luminescence | AID 588352 | 0.17% of 360,000 active;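 active = inhibition above a per-campaign cutoff, the mean of all compounds plus 3 SD, cut at about 60% in these data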;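 also: higher means less SRC3-driven luciferase light from the GAL4 reporter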
VP16 Luc counter: counter-screen for COUP-TFII antagonists: inhibitors of VP16; shares compounds with COUP-TFII inh; HEK293 Gal4-VP16 luciferase reporter, luminescence; inhibition, % at 8.5 µM; 25% of 2,500 active; AID 687007; in the data active = inhibition above about 13%
NR2F2 inh conf: COUP-TFII (NR2F2) inhibition, confirmation assay; shares compounds with COUP-TFII inh; HEK293 NGFI-A luciferase reporter, luminescence; inhibition, % at 8.5 µM; 45% of 2,500 active;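 active = mean inhibition over three repeats above a set limit taken from the earlier primary screen, cut at about 38% in these data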
A number is an active result; – = inactive; · = no result shown; ! = a repeat was not active.

SMILES	COUP-TFII inh	LRH-1 inv ag	NCOA1 inh	NCOA2 inhibitor	SRC3 inh	VP16 Luc counter	NR2F2 inh conf
Cc1cccc(-c2ncc(CN3CCN(C4CCCC4)C(CCO)C3)cn2)c1 (stereo not drawn)	–	–	–	–	–	·	·
CC1CCc2nc(NC(=O)CSc3nc4ccccc4o3)sc2C1 (stereo not drawn)	43	–	–	–	–	31	68
COc1ccc(-n2c(C)c([N+](=O)[O-])c3ccc(O)c(CN(C)C)c32)cc1	41	–	69	54	–	29	–
COc1cccc(OC)c1NC(=O)Cc1nn(C)c(=O)c2ccccc12	–	–	–	–	–	·	·
CC(C)(C)OC(=O)NCCCCCc1cn([C@@H](CO)C(=O)NCCCCCCCCCCC(=O)N2CCN(C(=O)OC(C)(C)C)CC2)nn1	69	–	–	54	72	–	79
CCN(CC)c1ccc(NS(=O)(=O)c2cn(C)c(=O)n(C)c2=O)c(C)c1	78	–	–	–	–	–	–
O=C(Nc1ccc(Cl)cn1)C1CCN(S(=O)(=O)c2cccs2)CC1	52.9	–	–	–	–	–	–
CN(C)c1ccc(C=C2SC(=S)N(Cc3ccco3)C2=O)cc1	40	–	–	–	–	–	–
COc1cc(N(C)C)ccc1C=c1c2ccccc2n2c1cc(-c1ccccc1)[n+]2C	67.0	–	–	–	62.9	–	73.1
CCc1ccc(-c2nc(CSCC(=O)NCc3ccco3)c(C)o2)cc1	77	–	–	80	–	–	–
CCNC(=O)C1CCCN(C(=O)c2ccc(C(=O)OC)cc2)CC1 (stereo not drawn)	–	–	–	–	–	·	·
CC(=O)c1c(C)[nH]c(C(=O)C(C)Sc2nnc(NC3CC3)s2)c1C (stereo not drawn)	37	–	–	–	–	–	–
COc1cc(OC)cc(-c2cc3nc(C)c(CCC(=O)O)c(C)n3n2)c1	89	–	–	78	–	89	97
CCn1nc(C)c(CNC(=O)c2cc(COc3ccc(F)cc3Cl)on2)c1C	41	–	–	–	–	–	44
CC(C)Cn1c(N)c(C(=O)COC(=O)c2ccc(F)cc2)c(=O)n(C)c1=O	–	–	–	–	–	·	·
CCN(CC)c1ccc(/C=N/NC(=O)c2cccc(S(=O)(=O)Nc3ccccc3OC)c2)cc1	–	–	–	–	–	·	·
C[C@H]1CN([C@@H](C)CO)C(=O)CCCn2nncc2CO[C@H]1CN(C)C(=O)c1ccc2ccn(C)c2c1	–	–	–	–	–	·	·
CN1CCN(S(=O)(=O)c2cccc(C(=O)N(C)CC(=O)Nc3ccc(F)c(F)c3F)c2)CC1	–	–	–	–	–	·	·
Nc1sc(Cc2ccccc2)cc1C(=O)NC1CCCCC1	–	–	·	–	·	·	·
Cc1cccc(Cn2c(NCCO)nc3c2c(=O)n(C)c(=O)n3C)c1	52	–	–	–	–	–	–
CC(NC(=S)Nc1c(Br)cccc1OC(F)F)C(C)(C)C (stereo not drawn)	–	–	–	–	–	·	·
CC(C)C[C@@H]1NC(=O)[C@H](Cc2ccccc2)N(C)C(=O)[C@H](C)NC(=O)c2ccccc2NC(=O)[C@H](Cc2ccc(O)cc2)N(C)C1=O	–	–	–	–	–	·	·
CN(C)c1ccc(C=c2c3ccccc3n3c2cc(-c2ccccc2)[n+]3C)cc1	82.1	91.4	64.8	–	82.8	20.6	94.2
CC(=O)c1cccc(NS(=O)(=O)c2ccc(NC(=O)N3CCCCC3)cc2)c1	56	–	–	–	–	14	44
Cc1ccc(OCc2nnc(SCc3nc4ccccc4[nH]3)n2Cc2ccco2)cc1	42	–	–	–	–	–	–
SMILES	COUP-TFII inh	LRH-1 inv ag	NCOA1 inh	NCOA2 inhibitor	SRC3 inh	VP16 Luc counter	NR2F2 inh conf
S=C1CCC(c2ccc(Br)cc2)=NN1c1ccccc1	–	–	–	–	–	·	·
CCN1/C(=C\c2ccc3cc(C)ccc3[n+]2CC)Sc2cc(C)c(C)cc21	67	–	–	–	–	–	53
O=C(Nc1nc2ccccc2[nH]1)c1ccccc1F	62	–	–	65	64	33	48
CCC(=O)c1ccc(OCC(O)Cn2c(C)nc3ccccc32)cc1 (stereo not drawn)	59	–	–	–	–	–	–
O=C(C1CCCCC1)N1CCC2CC1c1cc(Cl)ccc12 (stereo not drawn)	–	–	–	–	–	·	·
CN(C(=O)[C@@H](Cc1ccccc1)NC(=O)[C@H]1O[C@@H](n2cnc3c(=O)[nH]c(N)nc32)[C@H](O)[C@@H]1O)C1CCCCC1	–	·	·	–	·	·	·
COC(=O)C[C@@H]1CC[C@H](NC(=O)CC2CC2)[C@@H](CO)O1	–	–	·	–	·	·	·
Cc1ccc(-c2c[n+]3c(n2-c2ccccc2)CCC3)cc1	60.5	–	–	–	–	–	–
Cc1ccc(C(C(=O)NC2CCCC2)N2CCc3ccccc32)cc1 (stereo not drawn)	–	–	–	–	–	·	·
Cc1ccc(CNC(=O)c2ccc(N3CCCC3=O)cc2)cc1	–	–	–	–	–	·	·
COc1ccccc1-c1cc2nc(-c3ccccc3)cc(N3CCN(C(=O)c4ccoc4)CC3)n2n1	87	–	–	–	–	–	60
COc1ccc(CC2C(=O)NC(C)C(=O)N(C)C3Cc4ccc(cc4)Oc4cc(ccc4O)CC(C(=O)NC(C)C(=O)NC(C)C(=O)N2C)N(C)C3=O)cc1 (stereo not drawn)	88	98	94	76	94	19	82
COc1ccc(C(=O)N2CCC(N3CCN(c4ccccc4)CC3)CC2)cc1OC	–	–	–	–	–	·	·
COC(=O)c1cnn(-c2ccc(Cl)cc2)c1/C=N/NC(N)=S	43	–	–	–	–	–	–
CN(Cc1ccccc1NS(=O)(=O)c1ccc2ccccc2c1)C1CCCCC1	–	–	–	–	–	·	·
COc1ccc(CCNC(=O)CN2c3cccc4cccc(c34)S2(=O)=O)cc1OC	–	–	–	–	–	·	·
O=C(Nc1nccs1)C1CCN(S(=O)(=O)c2cccs2)CC1	–	–	–	–	–	·	·
CCCn1c(CN(C)Cc2ccccc2)nc2c1c(=O)n(C)c(=O)n2C	–	–	–	–	–	·	·
O=C(NO)c1ccc(OC(F)F)cc1	45	–	–	–	–	–	–
CCOC(=O)C(CC)n1cnc2c(nnn2-c2ccc(F)cc2)c1=O (stereo not drawn)	–	–	–	–	–	·	·
COC(=O)C1CN(C2CCCC2)CCS(=O)(=O)N1Cc1cn(Cc2ccc(C)cc2)nn1 (stereo not drawn)	–	·	·	–	·	·	·
CCOC(=O)c1c(C)nn(-c2ccc(NC(=O)/C=C/C(=O)O)cc2)c1C	65.1	–	–	60.9	–	36.4	–
CCN1/C(=C\C(=S)Nc2ccccc2)Sc2ccccc21	–	–	–	–	–	·	·
Cc1ccc(S(=O)(=O)c2nc(-c3ccco3)oc2SC(C)C)cc1	–	–	–	–	–	·	·
CN(C)C(CNC(=O)c1cc(S(=O)(=O)N(C)c2ccccc2)ccc1Cl)c1cccs1 (stereo not drawn)	41	–	–	–	–	–	–
CCC(=O)Nc1ccccc1C(=O)NC1CCCCC1	–	–	–	–	–	·	·
C=Cc1ccc(CC2(C)C(=O)Nc3ccc(-c4cccnc4)cc32)cc1 (stereo not drawn)	–	–	–	–	–	·	·

High-throughput results as filed in PubChem BioAssay.
